According to PubChem BioAssay (NCI):
The panel holds about 83,000 compounds, 20% with a hit somewhere; the sample as a whole holds those more often.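 Interpretation: 100, growth as untreated; towards 0, rising growth inhibition; 0, no net growth; 0 to -100, cell death. Compounds scoring below 10 were considered active.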 Unmarked numbers belong to inactive results. Active and inactive are the calls of the source.

tested on: M14 melanoma; test: NCI-60 one-dose screen, 48 h (100 = growth as untreated, 0 = no growth, -100 = all killed); details: 10 µM unless noted

Compound | growth
N#CC1=C(N)Oc2c(c(N)nn2-c2ccccc2)C1c1ccc(Cl)cc1Cl (stereo not drawn) | 96.7%
C=C(C)[C@@H]1CC[C@]2(C=O)CC[C@]3(C)[C@H](CC[C@@H]4[C@@]5(C)C/C(=C/c6cccnc6)C(=O)C(C)(C)[C@@H]5CC[C@]43C)[C@@H]12 | 78.5%
C=C(C)[C@@H]1CC[C@]2(C(=O)N3CCN(CC)CC3)CC[C@]3(C)[C@H](CC[C@@H]4[C@@](C)(CCC(=O)N5CCN(CC)CC5)[C@H](C(=C)C)CC[C@]43C)[C@@H]12 | 35.8%
CCN1CCN(C(=O)[C@]23CCC(C)(C)C[C@H]2C2=CC[C@@H]4[C@@]5(C)CC/C(=N/O)C(C)(C)[C@@H]5CC[C@@]4(C)[C@]2(C)CC3)CC1 | 65.6%
N#CC1=C(N)Oc2c(sc3c(F)cccc23)C1c1ccc(Cl)cc1 (stereo not drawn) | -26.1% (active)
O=C1c2cccc3cccc(c23)C(=O)N1CC#Cc1ccc2c3c(cccc13)C(=O)N(CCN1CCNCC1)C2=O | 101%
C=C(C)[C@@H]1CC[C@]2(/C=N/Nc3ccncc3)CC[C@]3(C)[C@H](CC[C@@H]4[C@@]5(C)CCCNC(C)(C)[C@@H]5CC[C@]43C)[C@@H]12 | 79.4%
Cc1ccnc2c(OCc3ccccc3)cccc12 | 93.4%
C=CC(=O)N[C@H](Cc1ccc(-c2cc(Cl)cc(Cl)c2)cc1)[C@H](O)[C@@H](O)C(=O)O | 86.3%
C=COCCCCCCCCCCCCCCCCCC | 113%
COc1cc2ncnc(Nc3ccc(Oc4ccnc(C)c4)c(C)c3)c2cc1NC(=O)CC1CCSS1 (stereo not drawn) | -65.1% (active)
CN1CCN(c2nc(-c3csc(-c4cccs4)n3)cc3ccccc23)CC1 | -44.9% (active)
O=C(O[C@@H]1Cc2c(O)cc(O)cc2O[C@@H]1c1cc(O)c(O)c(O)c1)c1cc(O)c2c(c1)OCO2 | 91.9%
C/C(Cc1ccc(Cl)cc1)=C(/c1ccc(Cl)cc1)c1ccc(OCCN2CCCC2)cc1 | 78.2%
Cc1cc(N(CCCNc2ccnc3cc(Cl)ccc23)Cc2ccco2)nc(N2CCOCC2)n1 | 72.5%
Cc1ccccc1-c1nc(C(Cl)Cl)nc2cc(-c3ccccc3)nn12 | 94%
O=C1/C(=C\C(Cl)=C/c2ccc([N+](=O)[O-])cc2)SC(=S)N1CCc1ccc(O)cc1 | -27.5% (active)
Brc1ccc2c(c1)c(-c1nc(-c3c[nH]c4ncccc34)cs1)cn2CCCN1CCCCC1 | -81.4% (active)
Cn1c(/C(C#N)=C/c2ccc3ccccc3c2)cc2ccccc21 | 5.87% (active)

Compound | growth
CN(CSc1ccc(Cl)cc1)c1ccc(CSc2ccc(Cl)cc2)cc1 | 49.7%
CCNCCCn1c2c(c3ccc([N+](=O)[O-])cc3c1=O)C(=O)c1cc(OC)cnc1-2 | -37.1% (active)
CC1(C)NC2=C(C(Nc3cccnc3)N1)C(c1ccc([N+](=O)[O-])cc1)C(C(=O)c1ccc(N=[N+]=[N-])cc1)O2 (stereo not drawn) | 104%
COc1ccc(C2C(C#N)=C(N)Oc3c2sc2c(F)cccc32)cc1 (stereo not drawn) | -15.6% (active)
COc1cc(-c2cc3ncccc3c3[nH]c(=O)c4cccnc4c23)cc(OC)c1OC | 12.8%
CCCCC/C(=C\c1ccccc1)C1OC(C)C(C)O1 (stereo not drawn) | 87.8%
COc1ccc2c(c1)c(-c1nc(-c3c[nH]c4ncccc34)cs1)cn2CCNC(=O)OC(C)(C)C | 69.3%
COc1cc(/C=C/c2cc(/C=C/c3ccc(O)c(OC)c3)n(-c3ccccc3)c(=O)n2)ccc1O | 85.7%
CCN1CCN(C(=O)[C@]23CC[C@@H](C)[C@H](C)[C@H]2C2=CC[C@@H]4[C@@]5(C)C/C(=C/c6cccc(OC)c6OC)C(=O)C(C)(C)[C@@H]5CC[C@@]4(C)[C@]2(C)CC3)CC1 | 29.5%
COc1cc2c(cc1-c1c(C)noc1C)ncc1nc(C3CCCCC3)n([C@@H](C)COC(F)F)c12 | 34.7%
CC(=O)OC[C@]12CC[C@@H](/C(C)=N/O)[C@@H]1[C@H]1CC[C@@H]3[C@@]4(C)CCCNC(C)(C)[C@@H]4CC[C@@]3(C)[C@]1(C)CC2 | 78.1%
Brc1cnc2[nH]cc(-c3nnc(-c4ccccc4)o3)c2c1 | 76.6%
COc1ccc2[nH]c(-c3ccc(Cl)cc3)cc(=O)c2c1 | 95.1%
CCN1CCN(C(=O)[C@]23CCC(C)(C)C[C@@H]2C2=CC[C@@H]4[C@@]5(C)C/C(=C/c6ccncc6)C(=O)C(C)(C)[C@@H]5CC[C@@]4(C)[C@]2(C)CC3)CC1 | -76% (active)
COc1ccc(/C=C(\C#N)c2cc3ccccc3n2S(C)(=O)=O)cc1 | 56.1%
Cc1ccc(S(=O)(=O)Nc2ccc(-c3cc(-c4cccc(F)c4)c(C#N)c(=O)[nH]3)cc2)cc1 | 81.3%
N#CC1=C(N)Oc2c(c(N)nn2-c2ccccc2)C1c1ccc(Cl)cc1 (stereo not drawn) | 103%
C=C(C)[C@@H]1CC[C@]2(CN)CC[C@]3(C)[C@H](CC[C@@H]4[C@@]5(C)CCC(=O)NC(C)(C)[C@@H]5CC[C@]43C)[C@@H]12 | 70.9%
CC1(C)[C@@H](O)CC[C@]2(C)[C@H]3CC[C@@H]4[C@H]5[C@H](C(=O)/C=C/c6ccc(C(F)(F)F)cc6)CC[C@]5(CO)CC[C@@]4(C)[C@]3(C)CC[C@@H]12 | 7.81% (active)
